Experiments:
[1] = test system: Vero E6 infected with SARS-CoV-2; assay: morphology score (similarity to uninfected cells); higher = more like uninfected cells; settings: 24 h
[2] = test system: Vero E6 infected with SARS-CoV-2; assay: SARS-CoV-2 infection rate relative to infected DMSO; higher = more infection, active = 60 or less; settings: 24 h

| Compound | morphology score [1] | SARS-CoV-2 infection rate [2] |
| --- | --- | --- |
| CN1[C@H]2C[C@H](OC(=O)[C@H](CO)c3ccccc3)C[C@@H]1[C@@H](O)C2 [anisodamine] (10 µM) | -0.00951 | 116% (inactive) |
| Nc1ncc2c(n1)CC(c1ccco1)CC2=O (stereo not drawn) (10 µM) | 0.0161 | 99% (inactive) |
| CN1CCN(Cc2ccc(Nc3ncc(Cl)c(Nc4ccccc4S(=O)(=O)N(C)C)n3)cc2)CC1 (10 µM) | -0.145 | 120% (inactive) |
| NS(=O)(=O)c1cc2c(cc1Cl)NC(C1CC3C=CC1C3)NS2(=O)=O (stereo not drawn) [cyclothiazide] (10 µM) | 0.0121 | 106% (inactive) |
| C=CCc1ccc(O)c(-c2cc(CC=C)ccc2O)c1 [magnolol] (10 µM) | 0.249 | 108% (inactive) |
| CCCCCCCC/C=C\CCCCCCCC(=O)NCc1ccc(O)c(OC)c1 [olvanil] (10 µM) | 0.22 | 96% (inactive) |
| CC(C)(C)c1ccc(-c2nc3c(N4CCN(Cc5ccc6nccnc6c5)CC4)cccc3[nH]2)cc1 (0.833333 µM) | 0.0532 | 102% (inactive) |
| CN(c1ncccc1CNc1nc(Nc2ccc3c(c2)CC(=O)N3)ncc1C(F)(F)F)S(C)(=O)=O (0.833333 µM) | -0.119 | 106% (inactive) |
| CCCCc1nc(C)c(CC(=S)N(C)C)c(=O)n1Cc1ccc(-c2ccccc2-c2nnn[nH]2)cc1 [fimasartan] (10 µM) | 0.0951 | 112% (inactive) |
| CC(=O)[C@@]1(O)CC[C@H]2[C@@H]3C=C(Cl)C4=CC(=O)[C@@H]5C[C@@H]5[C@]4(C)[C@H]3CC[C@@]21C (10 µM) | 0.204 | 109% (inactive) |
| COc1ccc(CCC(=O)c2c(O)cc(O[C@@H]3O[C@H](CO)[C@@H](O)[C@H](O)[C@H]3O[C@@H]3O[C@@H](C)[C@H](O)[C@@H](O)[C@H]3O)cc2O)cc1O [Neohesperidin dihydrochalcone (Nhdc)] (10 µM) | 0.0549 | 99.5% (inactive) |
| CC(C)C[C@@H](C(=O)N[C@H](C(=O)OC1CCCC1)c1ccccc1)[C@H](O)C(=O)NO [tosedostat] (10 µM) | 0.243 | 97% (inactive) |
| O=C1C2CC=CCC2C(=O)N1SC(Cl)(Cl)Cl (stereo not drawn) [captan] (10 µM) | 0.232 | 93% (inactive) |
| Cc1c(C(=O)NN2CCCCC2)nn(-c2ccc(Cl)cc2Cl)c1-c1ccc(I)cc1 (10 µM) | 0.254 | 93% (inactive) |
